Compound activity as filed in PubChem BioAssay.
HT1080 IDH1KD tx: toxicity to HT-1080 IDH1 knockdown cells (counter line). actives 2% (n = 360,000). HT-1080 IDH1 knockdown viability, ATP luminescence, 48 h. AID 686971. Potency, µM (highest dose often 46.1 µM), for inactives: at the highest dose activity, negative = toxicity, actives largely listed as cytotoxic;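 also: 0% = DMSO wells and -100% = cell-free medium wells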
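% activity derives from luminescence (CellTiter-Glo), normalised to DMSO and no-cell wells. HT-1080-IDH1KD cells, 750/well, had 48 h compound exposure at 37 °C.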
KB-V1 MDR tox: KB-V1 MDR subline cytotoxicity; KB-V1 MDR cells viability, CellTiter-Glo, 72 h; Potency, µM (titrated, usually from 46.1 µM), most hits filed as cytotoxic; actives 3.4% (n = 400,000); also: % is scaled to controls: 0 for no effect and ±100 for the full control effect; nearly all actives have a fitted effect of over 60% in size
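Compound-treated KB-V1 multidrug-resistant cells, 72 h, 37 degrees C; viability by CellTiter-Glo. Fitted qHTS curves give the values.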
MCF10A rerep: inducers of DNA re-replication in MCF 10A breast cells. MCF 10A DNA re-replication, Hoechst nuclear intensity, 48 h. Potency, µM (doses to about 46.1 µM), for inactives: at the highest dose activity, positive = re-replication, hits mostly activators. actives 2.9% (n = 350,000). AID 624296; also: % of control where 0% means no effect; nearly all actives have a fitted effect of over 50% in size
HT1080NT lethal: kills 2HG-producing HT-1080-NT fibrosarcoma cells; HT-1080-NT fibrosarcoma viability, CellTiter-Glo ATP luminescence, 48 h; Potency, µM (series often up to 46.1 µM), without a hit: at the top dose activity, negative = less viability, actives largely listed as cytotoxic; actives 1.6% (n = 360,000); AID 686970;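 also: NT is the 2HG producing partner of a matched IDH1 knockdown line; 0% = DMSO-treated cells and -100% = media-only wells without cells; nearly all actives have a fitted effect of over 55% in size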
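A 48-hour cytotoxicity screen used HT-1080-NT cells plated 2 hours before compound delivery. ATP-based CellTiter-Glo luminescence measured viability, normalized to DMSO and no-cell controls.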
KB-3-1 cytotox: KB-3-1 parental cell cytotoxicity; KB-3-1 viability, CellTiter-Glo ATP luminescence, 72 h; actives 1.4% (n = 400,000); Potency, µM (series often up to 46.1 µM), hits mostly cytotoxic; AID 1347075; also: % is scaled to controls: 0 for no effect and ±100 for the full control effect; nearly all actives have a fitted effect of over 60% in size
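Cells are dispensed, compounds pinned in, plates held at 37 °C for 72 h, then CellTiter-Glo is added and luminescence read after 10 minutes. Cell line: parental KB-3-1 in phenol-red-free DMEM, 10% FBS.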
SW480 rerep: DNA re-replication induction in SW480 cells | SW480 DNA re-replication, Hoechst DNA content imaging, 48 h | Potency, µM (highest dose often 46.1 µM), for the others: at the highest dose re-replication activation, usual class: activators | actives 1.8% (n = 340,000) | AID 624297; also: % of control where 0% means no effect; nearly all actives have a fitted effect of over 55% in size
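Quantitative HTS format with DMSO vehicle controls; 48 hr drug incubation at 37 C, then 40 min Hoechst staining and scanning imager measurement at 405 nm excitation.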
Active calls of the source: *; i = inactive; ? = inconclusive; . = not tested or not shown; [ ] = another dose, or the depositor's remark. Only some compounds are listed: those with a hit (about 8% of all), similar ones and a draw of the others. Calls follow the shape of the dose curve; as a rule, active = well fitted curve in the direction sought with a large enough effect; inconclusive = small, poorly fitted or top-dose-only effect, or another doubt; inactive = no such curve, though single readings can be large; an effect the other way counts as inactive or inconclusive. Potency is read from the fitted curve at half-maximal effect.

SMILES	HT1080 IDH1KD tx	KB-V1 MDR tox	MCF10A rerep	HT1080NT lethal	KB-3-1 cytotox	SW480 rerep
CCCN1CC=C2C(C#N)=C(N)C(C#N)(C#N)C(c3cccc(OC)c3OC)C2C1 (stereo not given)	-4%	?	13%	-2%	i	-3%
COc1cc(C=C(c2nc3ccccc3s2)c2nc3ccccc3s2)ccc1O	?	i	21µM*	?	i	?
Cc1ccc(-n2ncc(C(=O)NCCN3CCN(C)CC3)c2C2CCN(C(=O)OC(C)(C)C)CC2)c(C)c1	.	?	.	.	i	.
COc1ccc(-c2nnc(SCC(=O)Nc3ccccc3OC)o2)cc1	?	i	3%	?	i	?
Cc1nn(Cc2ccccc2Cl)c2sc(C(=O)OC3CCCC3=O)cc12 (stereo not given)	-28%	6.5µM*	1%	-29%	i	-4%
COc1cc(/C=N/NC(=O)c2ccc(O)cc2)ccc1Oc1ccc([N+](=O)[O-])cn1	18µM*	i	3%	?	i	19%
COc1ccccc1NS(=O)(=O)c1ccc(OC)c([N+](=O)[O-])c1	5%	i	11%	0%	i	0%
Cc1cc(C)c(S(=O)(=O)N2CCCOC2CNC(=O)C(=O)NCCc2c[nH]c3ccccc23)c(C)c1 (stereo not given)	-28%	16µM*	-2%	-1%	i	13%
COc1ccc(Cn2c(C(=O)O)c(CNCC(C)c3ccccc3)c3ccc(OC)cc32)cc1 (stereo not given)	.	i	.	.	?	.
Cc1ccc(O)c(NC(=O)c2nc3nc(C)cc(C(F)F)n3n2)c1	.	i	.	.	i	.
CCCCn1nnc(NC(=S)NC(=O)c2cccs2)n1	0%	i	-5%	-2%	i	18µM*
CCN(CC)C(=O)Cn1c(=O)n(Cc2ccc(C(=O)NCc3ccccc3Cl)cc2)c(=O)c2ccccc21	.	i	.	.	?	.
COc1ccc(-c2cn3nc(N4CCCC(C(=O)Nc5cccc(Cl)c5C)C4)sc3n2)cc1 (stereo not given)	.	i	.	.	i	.
Cc1cccc(NC(=O)c2onc3c2CCCC3)c1C	-15%	i	18%	-2%	?	3%
N#Cc1cc2c(=O)n3ccccc3nc2n(Cc2ccco2)c1=NC(=O)c1ccco1	?	i	23µM*	?	i	19%
CCS(=O)(=O)N1CCc2cc(C(=O)Nc3ccc(OC)cc3OC)ccc21	.	i	.	.	i	.
O=C1Nc2ccccc2-n2nnnc2C1N1CCN(c2ccccn2)CC1 (stereo not given)	5%	?	.	4%	i	.
NC(N)=Nc1nc(-c2ccccc2)c2ccccc2n1	18µM*	i	5%	-29%	?	-22%
COC(=O)C(=Cc1ccc(-c2ccsc2C(=O)OC)o1)C(=O)OC	21µM*	i	26µM*	?	?	5.8µM*
CCOC(=O)C(=O)c1c(-c2ccccc2)nc2ccccn12	-4%	i	20%	-6%	i	24%
O=C(NCCCN1CCOCC1)c1ccc(N2CCOCC2)c([N+](=O)[O-])c1	2%	.	6%	5%	.	-12%
CC1=C(C(=O)OC2CCCCCC2)C(c2ccc(Cl)cc2Cl)CC(=O)N1 (stereo not given)	.	i	.	.	i	.
COc1ccc(NC(=O)C2CC(=O)N(Cc3ccc(C)cc3)C2)cc1S(=O)(=O)N1CCCCC1 (stereo not given)	0%	i	13%	2%	i	-19%
CC(NCc1ccc(OCc2ccc(Cl)cc2)cc1)C(O)c1ccccc1 (stereo not given)	18µM*	?	18µM*	23µM*	?	?
CCOC(=O)C1CCCN(C(=O)c2ccc(Cn3c(=S)[nH]c4cc(C(=O)OC)ccc4c3=O)cc2)C1 (stereo not given)	-25%	?	16µM*	0%	i	?
SMILES	HT1080 IDH1KD tx	KB-V1 MDR tox	MCF10A rerep	HT1080NT lethal	KB-3-1 cytotox	SW480 rerep
CCCCC(O)(CCCC)C(=O)NN(C(=O)OCC)c1ccccc1	17%	13µM*	11%	12%	i	-6%
CCN(CC)S(=O)(=O)c1cccc(-c2nnc(SC(C)C(=O)NCCC3=CCCCC3)o2)c1 (stereo not given)	-10%	10µM*	6%	-1%	?	-2%
CCCC#Cc1ccc2c(c1)O[C@@H](CN(C)Cc1ccc3c(c1)OCO3)[C@H](C)CN([C@@H](C)CO)S2(=O)=O	?	?	.	?	21µM*	.
Cc1ccc(NC(=O)c2nc(S(C)(=O)=O)ncc2N(Cc2ccccc2)Cc2ccco2)c(C)c1	.	i	.	.	i	.
Cc1csc(NC(=O)C2CC(=O)N(c3ccc4c(c3)OCCO4)C2)n1 (stereo not given)	5%	i	-5%	7%[9.24 µM]	i	-22%
Cn1c(-c2ccc(F)cc2)cnc1NCc1ccc(C#N)cc1	-24%	21µM*	11%	-12%	i	-2%
CC(=O)Nc1ccc(S(=O)(=O)N2CCN(c3cc(C)nc4ccccc34)CC2)cc1	?	i	0%	-22%	i	12%
CC(=O)c1cccc(NC(=O)c2ccc(-n3c(C)nnc3C)cc2)c1	.	i	.	.	?	.
CSc1nnc(CCNC(=O)OC(C)(C)C)o1	3%	i	3%	-2%	i	-20%
Cc1nn2c(-c3ccc(S(=O)(=O)N4CCN(CCO)CC4)o3)nnc2c2ccccc12	-16%	i	0%	-8%	i	18µM*
C=CCN1CC[C@@H](O)C(=C)S1(=O)=O	.	i	.	.	i	.
O=C(NCc1ccco1)C1CC(c2ccccc2C(F)(F)F)=NO1 (stereo not given)	-4%	i	46%	-5%	i	-16%
CC(Oc1ccccc1)C(=O)NNC(=O)c1ccccn1 (stereo not given)	?	4.6µM*	25%	-22%	?	?
CC(=O)C1=C(C)OC(N)=C(C#N)C1c1cc([N+](=O)[O-])ccc1Cl (stereo not given)	?	i	?	16µM*	i	3.3µM*
CCOC(=O)c1ccc(NC(=O)COCc2cc(-c3ccc4c(c3)OCO4)on2)cc1	.	i	.	.	i	.
C[C@@H]1Cc2ccccc2N1NC(=O)c1ccc(Cl)c(S(N)=O)c1 (stereo not given in full)	.	.	0%[20.6 µM]	.	.	12%[20.6 µM]
COc1ccc2nc(C)cc(Nc3ccc(C)cc3)c2c1	?	i	?	?	i	0%
COc1cc(OC)cc(-c2nnc(NC(=O)CCS(=O)(=O)c3ccccc3)o2)c1	-7%	i	?	-6%	i	?
Nc1nc(Nc2ccccc2F)sc1C(=O)c1ccccc1	-27%	i	?	-10%	10µM*	?
CCOc1ccc(NC(=O)CN2C(=O)NC(C)(c3ccc(OC(F)F)cc3)C2=O)cc1 (stereo not given)	18µM*	i	17%	?	?	?
CCN1C(=O)c2cccc3c(Cl)ccc(c23)C1=O	22%	i	6%	22%	i	?
CCOc1cc(CNC(=O)NC2COc3ccc(OC)cc3C2)cc(OCC)c1OCC (stereo not given)	.	i	.	.	i	.
CCCCNc1ncnc2c1cnn2-c1ccccc1	15µM*	?	?	?	6.5µM*	6.5µM*
COc1ccc(C)cc1Nc1nc2c(S(=O)(=O)c3cc(C)ccc3C)nnn2c2ccsc12	.	i	.	.	i	.
O=C(N1CCOCC1)N1CCN(c2nc(-c3ccccc3)cs2)CC1	5%	21µM*	?	4%	i	-3%
